Assay [1] can be described thus: viability loss in pontine glioma line – cell-based, SU-DIPG-XIII, MIPE4.0, CellTiter-Glo, qHTS, dose response (AID 1347061; cut-off not given, nearly all actives have AC50 up to about 37 µM;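 note: cells exposed to compound for 48 hours before readout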). Particulars: CellTiter-Glo ATP luminescence. For orientation: In ATP-based viability assays light output follows the ATP content of the culture.
Assay [2] in a line: viability loss in pontine glioma line – cell-based, JHH-DIPG-1, MIPE4.0, CellTiter-Glo, qHTS, dose response (AID 1347062; cut-off not given, nearly all actives have AC50 up to about 27 µM;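 for AC50: cells exposed to compound for two days before readout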). Particulars: JHH-DIPG-1 viability, CellTiter-Glo ATP luminescence.
Assay [3] is described as follows: viability loss in pontine glioma line – cell-based, SU-DIPG-XIII, MIPE5.0, CellTiter-Glo, qHTS, dose response (AID 1347064; cut-off not given, nearly all actives have AC50 up to about 23 µM;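 for AC50: cells exposed to compound for 48 hours before the viability read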). Particulars: CellTiter-Glo ATP luminescence.
Assay [4] can be described thus: viability loss in pontine glioma line – cell-based, SU-DIPG-XXV, MIPE5.0, CellTiter-Glo, qHTS, dose response (AID 1347065; cut-off not given, nearly all actives have AC50 up to about 26 µM;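 note: cells exposed to compound for 48 hours before ATP readout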). Particulars: CellTiter-Glo ATP luminescence.
Assay [5] in a line: growth inhibition of DIPG cells – cell-based, MIPE4.0 library, CellTiter-Glo luminescence, qHTS (AID 1347066; cut-off not given, nearly all actives have AC50 up to about 30 µM;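 note: cells exposed to compound for 48 hours before readout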). Particulars: SU-DIPG-VI viability, CellTiter-Glo ATP luminescence.
Assay [6] in a line: JHH-DIPG-1 glioma cell viability, MIPE5.0 library, CellTiter-Glo luminescence, qHTS (AID 1347067; cut-off not given, nearly all actives have AC50 up to about 26 µM;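 note: cells exposed to compound for 48 hours before readout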). Particulars: JHH-DIPG-1 glioma viability, CellTiter-Glo ATP luminescence.
The nature of assay [7]: growth inhibition of DIPG cells – cell-based, MIPE5.0 library, qHTS (AID 1347068; cut-off not given, nearly all actives have IC50 up to about 30 µM). Particulars: SU-DIPG-XXV viability. Background: qHTS replaces the single test concentration by a dilution series.
The target in assay [8] is ATP-dependent translocase ABCB1 (Homo sapiens) (UniProt P08183). The experiment in a line: P-glycoprotein substrate transport blockade – cell-based (AID 377; in the data active = fluorescence slope change above about 50%). Particulars: MDR1-expressing cells, fluorescent substrate accumulation slope; stronger effect = higher value; concentration not given here.
Sequence of ATP-dependent translocase ABCB1 (Homo sapiens) (P08183 whole entry, looked up): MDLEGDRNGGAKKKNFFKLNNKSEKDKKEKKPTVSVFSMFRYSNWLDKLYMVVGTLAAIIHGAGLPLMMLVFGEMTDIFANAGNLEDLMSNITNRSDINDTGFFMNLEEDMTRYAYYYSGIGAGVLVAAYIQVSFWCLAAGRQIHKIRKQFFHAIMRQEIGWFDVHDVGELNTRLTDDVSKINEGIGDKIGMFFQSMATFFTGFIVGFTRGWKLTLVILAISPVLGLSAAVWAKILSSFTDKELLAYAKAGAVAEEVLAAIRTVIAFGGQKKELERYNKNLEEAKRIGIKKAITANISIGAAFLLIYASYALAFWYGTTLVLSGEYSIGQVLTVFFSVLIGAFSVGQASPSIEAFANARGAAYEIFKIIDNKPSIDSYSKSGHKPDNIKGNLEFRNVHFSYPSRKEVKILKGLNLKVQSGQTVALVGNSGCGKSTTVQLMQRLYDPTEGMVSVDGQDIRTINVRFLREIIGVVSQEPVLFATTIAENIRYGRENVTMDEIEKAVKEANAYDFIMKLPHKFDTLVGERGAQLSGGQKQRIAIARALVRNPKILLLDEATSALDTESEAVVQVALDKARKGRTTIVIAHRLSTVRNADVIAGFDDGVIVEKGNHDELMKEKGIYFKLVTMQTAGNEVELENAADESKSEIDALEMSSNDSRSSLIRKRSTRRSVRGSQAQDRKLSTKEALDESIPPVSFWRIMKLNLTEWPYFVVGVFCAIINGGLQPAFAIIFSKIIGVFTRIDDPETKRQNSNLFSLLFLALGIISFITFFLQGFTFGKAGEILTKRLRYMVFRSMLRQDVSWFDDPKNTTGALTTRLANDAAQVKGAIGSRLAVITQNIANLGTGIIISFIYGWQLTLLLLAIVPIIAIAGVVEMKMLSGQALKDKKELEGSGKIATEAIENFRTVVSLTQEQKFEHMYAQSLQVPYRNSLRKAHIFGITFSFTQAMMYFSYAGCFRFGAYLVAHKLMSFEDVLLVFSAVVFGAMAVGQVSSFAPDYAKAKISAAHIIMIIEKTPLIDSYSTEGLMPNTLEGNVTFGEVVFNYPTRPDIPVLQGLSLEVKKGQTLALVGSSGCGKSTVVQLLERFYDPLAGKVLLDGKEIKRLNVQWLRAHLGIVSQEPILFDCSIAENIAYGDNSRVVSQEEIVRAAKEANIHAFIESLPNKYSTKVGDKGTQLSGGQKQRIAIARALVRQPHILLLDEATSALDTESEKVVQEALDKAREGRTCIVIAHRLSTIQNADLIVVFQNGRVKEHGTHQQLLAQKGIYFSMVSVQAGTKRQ
Assay [9] can be described thus: compounds altering circadian rhythm period length – cell-based, LOPAC library, luminescence reporter (AID 2774; call rule not given here;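 note: values are relative to mean of DMSO wells on each plate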). Particulars: circadian reporter cells, at 7 µM, actives lie on both sides.
The test system of assay [10] is Hepatitis C virus NS3 helicase. The experiment in a line: blockers of NS3h binding to ssDNA – biochemical, fluorescence polarization, LOPAC1280 library, primary screen (AID 687035; in the data active = inhibition above about 37%). Particulars: Purified HCV NS3 helicase, Cy5-dT15 ssDNA binding fluorescence polarization; stronger effect = higher value; concentration not given here.
A short description of assay [11]: compounds altering Cy5-DNA-NS3h complex signal – biochemical, LOPAC1280, artefact control for HCV NS3 helicase inhibitor project (AID 687037; call rule not given here). Particulars: Cy5-DNA-NS3h complex fluorescence interference counterscreen. For orientation: A counterscreen serves to expose hits that act by an unwanted route or on another target.
Assay [12] can be described thus: viability loss in pontine glioma line – cell-based, SU-DIPG-XVII, MIPE5.0, CellTiter-Glo, qHTS, dose response (AID 1347060; cut-off not given, nearly all actives have AC50 up to about 26 µM;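 note: cells exposed to compound for 48 hours before viability readout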). Particulars: CellTiter-Glo ATP luminescence.
The nature of assay [13]: viability loss in pontine glioma line – cell-based, SU-DIPG-IV, MIPE4.0, CellTiter-Glo, qHTS, dose response (AID 1347063; cut-off not given, nearly all actives have AC50 up to about 30 µM;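 note: compound exposure lasted 48 hours before the viability readout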). Particulars: CellTiter-Glo ATP luminescence.
The nature of assay [14]: blockers of cellular phospholipid synthesis – cell-based, LOPAC library, screen 4, primary screen (AID 1347384; call rule not given here). Particulars: animal cells, phospholipid biosynthesis inhibition screen; at 10 µM.
Assay [15] can be described thus: drug combination growth inhibition, ovarian cancer – cell-based, oncology-focused library, rucaparib conditional, profiling panel (AID 1508598). Particulars: patient-derived ovarian cancer cells, CellTiter-Glo viability, 144 h, stronger effect = lower value.
Assay [16] is described as follows: GFP-Q80 aggregate reduction, neuronal-like cells, cell-based, NGF-treated PC12, GFPQ80 (AID 1614).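 Note: lower means fewer inclusions and 0 means no inclusions at all.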 Particulars: PC12 NGF-treated GFP-polyQ80 inclusion reduction.
In assay [17] the test system is Aerobactin synthetase IucA (Klebsiella pneumoniae). The experiment in a line: inhibition of K. pneumoniae IucA enzyme – biochemical, Tocris library, absorbance (AID 1345561; call rule not given here;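 note: 100% = enzyme without compound and 0% = no enzyme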). Particulars: purified IucA enzyme assay, absorbance (OD) read-out; stronger effect = lower value;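 tested at 8 µM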.

Each structure is given as a SMILES string. Results filed as inconclusive are left out. Calls of active or inactive are those of the source.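 Rule for the calls, unless noted: active = normalized viability below 100% at a tested concentration; inactive = the rest.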

Regarding `CC(=O)OCC(=O)[C@@]1(O)CC[C@H]2[C@@H]3CCC4=CC(=O)C=C[C@]4(C)[C@H]3[C@@H](O)C[C@@]21C`, the compound was classed as inactive in [1], in [2], in [3], in assay [4], in assay [5] and in assay [6]. The compound was called inactive in [7].
Take `CCN(CC)C(=S)SSC(=S)N(CC)CC`: the fluorescence slope change in assay [8] was 81.8% (active). The period change in assay [9] was -0.07 h (inactive). The inhibition in [10] is -3% (inactive). Besides, the fluorescence ratio (interference) in assay [11] is 1 (inactive). Besides, the AC50 was 934 nM (active) in assay [12]; 10.5 nM (active) in assay [1]; 9.35 nM (active) in [2]; 20.9 nM (active) in assay [13]; 934 nM (active) in assay [3]; 833 nM (active) in assay [4]. For the same compound, the half-maximal activity concentration (AC50) in assay [5] is 3.72 nM (active); in assay [6], 934 nM (active). For the same compound, the result in assay [7] and in [14] was inactive. The viability is 117% (inactive) in assay [15] (at 0.000305 µM, OCI-C5x cells, with rucaparib 10 µM, 100% = cells with rucaparib alone); 126% (inactive) in assay [15] (at 0.000305 µM, OCI-C5x cells, without rucaparib); 78.8% (active) in assay [15] (at 0.000305 µM, OCI-P5x cells, with rucaparib 20 µM, 100% = cells with rucaparib alone); 89.7% (active) in [15] (at 0.000305 µM, OCI-P5x cells, without rucaparib); 122% (inactive) in [15] (at 0.00122 µM, OCI-C5x cells, with rucaparib 10 µM, 100% = cells with rucaparib alone); 146% (inactive) in assay [15] (at 0.00122 µM, OCI-C5x cells, without rucaparib). The viability in [15] (at 0.00122 µM, OCI-P5x cells, with rucaparib 20 µM, 100% = cells with rucaparib alone) is 76.6% (active); in assay [15] (at 0.00122 µM, OCI-P5x cells, without rucaparib), 90.8% (active); in assay [15] (at 0.00488 µM, OCI-C5x cells, with rucaparib 10 µM, 100% = cells with rucaparib alone) it was 117% (inactive); in [15] (at 0.00488 µM, OCI-C5x cells, without rucaparib) it was 130% (inactive); in [15] (at 0.00488 µM, OCI-P5x cells, with rucaparib 20 µM, 100% = cells with rucaparib alone), 75.9% (active); in assay [15] (at 0.00488 µM, OCI-P5x cells, without rucaparib), 86.5% (active). For the same compound, the viability in assay [15] (at 0.0195 µM, OCI-C5x cells, with rucaparib 10 µM, 100% = cells with rucaparib alone) is 128% (inactive); in [15] (at 0.0195 µM, OCI-C5x cells, without rucaparib), 126% (inactive); in [15] (at 0.0195 µM, OCI-P5x cells, with rucaparib 20 µM, 100% = cells with rucaparib alone) it was 74.6% (active); in assay [15] (at 0.0195 µM, OCI-P5x cells, without rucaparib), 78.5% (active); in [15] (at 0.0781 µM, OCI-C5x cells, with rucaparib 10 µM, 100% = cells with rucaparib alone), 120% (inactive); in assay [15] (at 0.0781 µM, OCI-C5x cells, without rucaparib), 120% (inactive). Also, the viability was 104% (inactive) in [15] (at 0.0781 µM, OCI-P5x cells, with rucaparib 20 µM, 100% = cells with rucaparib alone); 131% (inactive) in [15] (at 0.0781 µM, OCI-P5x cells, without rucaparib); 135% (inactive) in assay [15] (at 0.313 µM, OCI-C5x cells, with rucaparib 10 µM, 100% = cells with rucaparib alone); 136% (inactive) in assay [15] (at 0.313 µM, OCI-C5x cells, without rucaparib); 102% (inactive) in [15] (at 0.313 µM, OCI-P5x cells, with rucaparib 20 µM, 100% = cells with rucaparib alone); 129% (inactive) in assay [15] (at 0.313 µM, OCI-P5x cells, without rucaparib). The viability is 121% (inactive) in [15] (at 1.25 µM, OCI-C5x cells, with rucaparib 10 µM, 100% = cells with rucaparib alone); 135% (inactive) in [15] (at 1.25 µM, OCI-C5x cells, without rucaparib); 103% (inactive) in [15] (at 1.25 µM, OCI-P5x cells, with rucaparib 20 µM, 100% = cells with rucaparib alone); 116% (inactive) in [15] (at 1.25 µM, OCI-P5x cells, without rucaparib); 113% (inactive) in assay [15] (at 5 µM, OCI-C5x cells, with rucaparib 10 µM, 100% = cells with rucaparib alone); 129% (inactive) in [15] (at 5 µM, OCI-C5x cells, without rucaparib). The viability in assay [15] (at 5 µM, OCI-P5x cells, with rucaparib 20 µM, 100% = cells with rucaparib alone) is 110% (inactive); in [15] (at 5 µM, OCI-P5x cells, without rucaparib), 120% (inactive).
For `CCN(CC)CC(=O)Nc1c(C)cccc1C`, in assay [16], the inclusion score was determined as 2. In addition, the period change in [9] is -0.265 h (inactive). For the same compound, the inhibition in assay [10] is -3% (inactive). Besides, the fluorescence ratio (interference) in [11] is 1 (inactive). Besides, in assay [14], the outcome was inactive.
`CCOC(=O)N1CCC(=C2c3ccc(Cl)cc3CCc3cccnc32)CC1`: the period change in assay [9] is -0.1 h (inactive). Further, the inhibition in [10] is 0% (inactive). In addition, the fluorescence ratio (interference) in assay [11] is 1 (inactive). Further, in assay [17], the remaining activity is 99.4% (inactive). Further, the result in assay [1], in assay [2] and in [14] was inactive. The AC50 in [13] was 18700 nM (active).

As usually defined, the inhibition is the drop in the measured response relative to a control, in per cent. As usually defined, the AC50 is the midpoint of the concentration-response curve, whichever way the signal moves. The term viability denotes a read-out of living cells in per cent, often relative to untreated cells. By remaining activity is commonly meant what remains of the control signal, in per cent.

These data come from PubChem BioAssay.
